A short description of assay [1]: qHTS assay for small molecule agonists of the p53 signaling pathway (AID 651631; calls by dose curve; note: nearly all actives have a fitted effect of over 15% in size; note: potency is the fitted concentration of half-maximal effect). The procedure, abridged: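 Readout was fluorescence from the LiveBLAzer FRET substrate, applied for 2 h at room temperature after 16 h compound exposure at 37 °C. Cells were the p53RE-bla HCT-116 line, with beta-lactamase driven by p53 response elements.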
A general note: Quantitative high-throughput screening tests each substance at several concentrations.

Assay [2] in a line: qHTS assay for small molecules that induce genotoxicity in human embryonic kidney cells expressing luciferase-tagged ATAD5 (AID 651632). Note: nearly all actives have a fitted effect of over 15% in size. Note: potency is the fitted concentration of half-maximal effect. Put shortly:
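DMSO vehicle served as the control. HEK293T reporter cells, 16 hr at 37C, then 30 min Amplite at room temperature; ATAD5 induction is measured as luciferase activity.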

Assay [3] can be described thus: qHTS assay for small molecule agonists of the p53 signaling pathway - cell viability (AID 651633; calls by dose curve; note: nearly all actives have a fitted effect of over 30% in size; note: potency is the fitted concentration of half-maximal effect). The procedure, abridged:
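p53RE-bla cells were treated with compound for 16 hours at 37 C. Cytotoxicity was then measured as CellTiter-Glo luminescence after 30 min at room temperature.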

A short description of assay [4]: qHTS assay for small molecules that induce genotoxicity in human embryonic kidney cells expressing luciferase-tagged ATAD5 - cell viability (AID 651634; calls by dose curve; note: nearly all actives have a fitted effect of over 25% in size; note: potency is the fitted concentration of half-maximal effect). The procedure, abridged: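 Here HEK293T cells with the ATAD5 luciferase reporter are incubated with test compounds for 15.5 hr, and cytotoxicity is then gauged by measuring protease activity in live cells using fluorescence.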

Assay [5] can be described thus: qHTS assay for small molecule disruptors of the mitochondrial membrane potential - cell viability (AID 720634; calls by dose curve; note: nearly all actives have a fitted effect of over 20% in size; note: potency is the fitted concentration of half-maximal effect). Put shortly:
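Viability of HepG2 cells is scored from ATP content by luminescence; cells are exposed to compound for 1 hr at 37 C and 5% CO2, then dosed with m-MPI dye before the CellTiter-Glo reagent.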

Assay [6] in a line: qHTS assay to test for compound auto fluorescence at 590 nm (red) in HepG2 cells (AID 720674). Put shortly: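 Fluorescence at 590 nm emission following 540 nm excitation was recorded from HepG2 wells one hour after compound transfer, with DMSO-only wells as vehicle and Rose Bengal sodium equivalency as the scale.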
The nature of assay [7]: qHTS assay to test for compound auto fluorescence at 535 nm (green) in HepG2 cells (AID 720675).
A short description of assay [8]: qHTS assay to test for compound auto fluorescence at 460 nm (blue) in HEK293 cells (AID 720678). The procedure, abridged: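 Measured: blue fluorescence (Ex 405/Em 460 nm) of compound-treated HEK293 cells, incubated overnight at 37C with 5% CO2 and scaled to triamterene equivalents.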
Assay [9] is described as follows: qHTS assay to test for compound auto fluorescence at 590 nm (red) in HEK293 cells (AID 720679). Put shortly: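 Using HEK293 cells at 2,000 per well, the screen added 23 nL of each compound after cell attachment and incubated overnight (37C, 5% CO2). The plate reader then captured red-label fluorescence, Ex/Em 540/590nm.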
Assay [10] in a line: qHTS assay for small molecule disruptors of the mitochondrial membrane potential (AID 720635). Note: potency is the fitted concentration of half-maximal effect. Put shortly:
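HepG2 cells exposed to compound 1 hr at 37C, then Mito-MPS dye 30 min. Ratio read of aggregate (540/590 nm) versus monomer (490/535 nm) fluorescence.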

SMILES strings stand for the structures. Where “and” joins values, the source holds several entries; their conditions need not be identical. Equal values may be shown once. Results filed as inconclusive are left out. A structure can be active in one record and inactive in another. Calls of active or inactive are those of the source. Unless noted, calls come from the whole dose curve; as a rule, active = well fitted curve in the direction sought with a large enough effect in the repeat runs; inconclusive = weak or mixed curves; inactive = no such curve, though single readings can be large; an effect the other way counts as inactive or inconclusive.
% is set by controls: 0 for no effect and ±100 for the full control effect.

For `Oc1cccc2cc3cccc(O)c3c(O)c12`, the Potency entry in assay [1], in [2], in assay [3], in assay [4], in assay [5] and in [6] was “inactive” in each case. Further, the Potency entry in assay [7], in assay [8] and in assay [9] was “inactive” throughout.
For the compound `CC(=O)S[C@@H]1CC2=CC(=O)CC[C@]2(C)[C@H]2CC[C@@]3(C)[C@@H](CC[C@@]34CCC(=O)O4)[C@H]12`, the Potency in assay [1] is 17.2 µM (active). Further, the Potency entry in [2], in assay [3], in assay [4], in [5], in assay [6] and in assay [7] was “inactive” throughout. Moreover, the Potency result in [8] and in assay [9] was “inactive” in each case.
Consider `O=C(OC[C@H]1O[C@@H](OC(=O)c2cc(O)c(O)c(OC(=O)c3cc(O)c(O)c(O)c3)c2)[C@H](OC(=O)c2cc(O)c(O)c(OC(=O)c3cc(O)c(O)c(O)c3)c2)[C@@H](OC(=O)c2cc(O)c(O)c(OC(=O)c3cc(O)c(O)c(O)c3)c2)[C@@H]1OC(=O)c1cc(O)c(O)c(OC(=O)c2cc(O)c(O)c(O)c2)c1)c1cc(O)c(O)c(OC(=O)c2cc(O)c(O)c(O)c2)c1`, for which the Potency in assay [1] is 2.66 µM (active) and 10.4 µM (active); in [3], 5.96 µM (active) and inactive; in [5], 10.6 µM (active) and inactive; in [10], 2.37 µM (active). Also, the Potency result in assay [2], in assay [6], in [7], in assay [8] and in [9] was “inactive” throughout.
As to `O=c1[nH]cnc2nc[nH]c12`, the Potency result in [1], in assay [2], in assay [3], in [5], in assay [10] and in assay [6] was “inactive” in each case. Moreover, the Potency result in assay [7], in assay [8] and in assay [9] was “inactive” in each case.
As to `COc1cccc2c1C(=O)c1c(O)c3c(c(O)c1C2=O)C[C@@](O)(C(=O)CO)C[C@@H]3O[C@H]1C[C@H](N)[C@H](O[C@@H]2CCCCO2)[C@H](C)O1`, the Potency in assay [1] is 1.88 µM (active); in [2], 2.37 µM (active); in assay [3], 8.41 µM (active); in [10], 0.699 µM (active). The Potency result in assay [5] and in [8] was “inactive” in each case.
As to `C[C@@H]1C[C@H]2[C@@H]3CCC4=CC(=O)C=C[C@]4(C)[C@@]3(Cl)[C@@H](O)C[C@]2(C)[C@@]1(OC(=O)c1ccco1)C(=O)CCl`, the Potency entry in assay [1], in [2], in [3] and in assay [5] was “inactive” throughout. Moreover, the Potency in assay [10] was 11.4 µM (active). Further, in assay [6], the fluorescence, relative to Rose Bengal was -0.134% [at 18.6 µM] (inactive). In addition, the fluorescence, % of fluorescein control in assay [7] was 0.0009% [at 18.6 µM] (inactive). Also, the fluorescence, % of triamterene in assay [8] is 0.0948% [at 18.6 µM] (inactive). The fluorescence, % of fluorescent control in [9] is 0.225% [at 18.6 µM] (inactive).
In the case of `O=C(Nc1cccc(Cl)c1)OCC#CCCl`, the Potency in [1] was 8.63 µM (active); in [3], 68.6 µM (active); in assay [4], 61.1 µM (active); in [10] it was 21.7 µM (active). The Potency entry in [2], in assay [6], in assay [7], in assay [8] and in [9] was “inactive” throughout.
As to `CSc1cnc(C)cn1`, the Potency entry in [1], in assay [2], in assay [3], in assay [5], in assay [10] and in [6] was “inactive” in each case. Also, the Potency entry in assay [7], in [8] and in assay [9] was “inactive” throughout.
Consider `O=[N+]([O-])c1ccccc1Nc1ccccc1`, for which the Potency result in assay [1], in assay [2], in [3], in assay [5], in assay [6] and in [7] was “inactive” each time. Further, the Potency result in [8] and in assay [9] was “inactive” in each case.
In the case of `CN(C)c1ccc(C2(c3ccc(N(C)C)cc3)OC(=O)c3cc(N(C)C)ccc32)cc1`, the values for the Potency in assay [1] and in [10] were 60.9 µM (active) and 21.6 µM (active), respectively. In addition, the Potency result in assay [2], in assay [3], in assay [6], in [7], in [8] and in assay [9] was “inactive” throughout.
Take `O=C(NOCC1CC1)c1ccc(F)c(F)c1Nc1ccc(I)cc1Cl`: the Potency in assay [1] is 11.9 µM (active); in assay [3] it was 23.7 µM (active); in assay [10] it was 8.41 µM (active). The Potency result in assay [2], in [6], in assay [7], in [8] and in assay [9] was “inactive” throughout.
In the case of `COCCCC/C(=N\OCCN)c1ccc(C(F)(F)F)cc1`, the Potency result in assay [1], in [2], in assay [3], in assay [4], in assay [5] and in assay [6] was “inactive” in each case. Also, the Potency entry in assay [7] and in [9] was “inactive” in each case.
On to `Cc1cccc2c1cc1ccc3cccc4ccc2c1c34`, for which the Potency in assay [1] is 2.49 µM (active). For the same compound, the Potency entry in [2], in assay [3], in [4], in [5], in [6] and in [7] was “inactive” throughout. For the same compound, the Potency result in assay [8] and in assay [9] was “inactive” in each case.
As for `N=C1N=C(N)c2ccccc21`, the Potency in assay [1] was 24.3 µM (active); in assay [2] it was 21.7 µM (active); in [3], 21.7 µM (active). The Potency result in assay [5], in [6], in [7], in [8] and in assay [9] was “inactive” each time.
For the compound `C=CC(=O)OCC(CO)(COCC(COC(=O)C=C)(COC(=O)C=C)COC(=O)C=C)COC(=O)C=C`, the Potency in assay [1] is 67.8 µM (active); in [2], 2.4 µM (active); in assay [3] it was 2.7 µM (active); in assay [4], 7.6 µM (active). Moreover, the Potency result in assay [6], in assay [7], in assay [8] and in assay [9] was “inactive” in each case.
For `CC(=O)OCC(C)OC(C)=O` (centres undefined), the Potency entry in [1], in assay [2], in [3], in [4], in [5] and in assay [6] was “inactive” in each case. Moreover, the Potency entry in assay [7], in [8] and in [9] was “inactive” each time.
In the case of `O=c1cc(-c2ccc(O)cc2)oc2cc(O)cc(O)c12`, the Potency is 15.6 µM (active) and 43.3 µM (active) in assay [1]; 5.52 µM (active) and 4.86 µM (active) in [2]; “inactive and 54.5 µM (active)” in assay [3]; 4.92 µM (active) in [5]; 1.75 µM (active) and 1.37 µM (active) in assay [10]. Further, the Potency entry in assay [6], in [7], in assay [8] and in assay [9] was “inactive” in each case.
Take `CCCCCCCCCCCCCCCS(=O)(=O)Oc1ccccc1`: the Potency result in assay [1], in assay [2], in [3], in [6], in assay [7] and in assay [8] was “inactive” throughout. For the same compound, the Potency result in assay [9] was “inactive”.
Regarding `NC(=O)N1C(=O)C(C(=O)c2cc(Cl)cs2)c2cc(F)c(Cl)cc21` (centres undefined), the Potency in [1] is 2.17 µM (active); in assay [3] it was 1.37 µM (active); in assay [4] it was 27.3 µM (active); in assay [5], 0.217 µM (active). Also, the Potency entry in [2], in assay [6], in assay [7], in assay [8] and in assay [9] was “inactive” each time.
Consider `O=C1Cc2cc(CCN3CCN(c4nsc5ccccc45)CC3)c(Cl)cc2N1`, for which the Potency entry in [1], in assay [2], in assay [5], in assay [10], in [6] and in [7] was “inactive” each time. For the same compound, the Potency entry in assay [8] and in assay [9] was “inactive” each time. Further, the Potency result in assay [3] was “inactive and 23.7 µM (active)”.

The record behind these values is PubChem BioAssay (Tox21).
